Holding throughout (assay): NCI-60 one-dose screen, 48 h (100 = growth as untreated, 0 = no growth, -100 = all killed)
Common to all, as to conditions: 10 µM unless noted

Assay [1] has as its system DU-145 prostate.
The test system of assay [2] is K-562 leukemia.
Assay [3] concerns MALME-3M melanoma.
Assay [4] concerns MDA-MB-231 breast.
Assay [5] relates to RXF 393 renal.
Assay [6] has as its system SF-268 CNS.
Assay [7] deals with SF-295 CNS.
Assay [8] relates to SF-539 CNS.
Assay [9] concerns UACC-257 melanoma.
For assay [10], the system named is M14 melanoma.
Assay [11] concerns HCT-15 colon.
Assay [12] has as its system HT29 colon.
For assay [13], the system named is SNB-75 CNS.
The test system of assay [14] is SNB-19 CNS.
Assay [15] relates to U251 CNS.
Assay [16] has as its system PC-3 prostate.
In assay [17] the test system is SK-MEL-5 melanoma.
For assay [18], the system named is UACC-62 melanoma.
The subject of assay [19] is SK-MEL-28 melanoma.

Compounds without any hit were thinned out: in the full panel of roughly 83,000, 20% have a hit.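 A percent growth of 40 corresponds to 60% growth inhibition; 0 means no net growth; -100 means all cells died. Active threshold: below 10.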 Values without a mark were called inactive. The source made the active and inactive calls.

Consider `COc1ccc(/C=C(\C#N)n2nnc3cc(F)c(F)cc32)c(OC)c1OC`, for which the growth was 24.5% in assay [1]; 23% in assay [2]; 93.4% in [3]; 61.7% in assay [4]; 41.1% in assay [5]; 83.5% in [6]. The growth was 105% in assay [7]; 92.1% in assay [8]; 64.4% in assay [9]; 72.7% in assay [10]; 43.7% in assay [11]; 64.5% in assay [12]. The growth in [13] was 82%; in assay [14] it was 82.9%; in assay [15] it was 73.9%; in [16], 57.9%; in [17], 60.5%; in assay [18] it was 58.6%. For the same molecule, the growth in assay [19] is 77.3%.
With `COC(=O)c1ccc2oc(NC(=O)c3ccc(N4CCOCC4)c([N+](=O)[O-])c3)nc2c1`, the growth in assay [1] was 102%; in [2], 84.6%; in assay [3] it was 90.5%; in assay [4], 100%; in assay [5], 119%; in assay [6], 97.4%. The growth was 97.7% in assay [7]; 89.6% in [8]; 97.9% in assay [9]; 98.8% in assay [10]; 107% in assay [11]; 95.6% in assay [12]. Besides, the growth is 79.7% in [13]; 92.4% in assay [14]; 92.2% in assay [15]; 89.5% in [16]; 104% in assay [17]; 90.6% in [18]. In addition, the growth in assay [19] is 97.4%.
Consider `Cc1cc(N(CCCNc2ccnc3cc(Cl)ccc23)Cc2ccccn2)nc(N2CCOCC2)n1`, for which the growth in [1] is 113%; in [2], 67.8%; in [3] it was 89.8%; in assay [4] it was 95.2%; in [5], 77.3%; in assay [6], 83.3%. Further, the growth in assay [7] is 92.9%; in assay [8] it was 91.4%; in assay [9], 101%; in assay [10] it was 95.7%; in [11], 87.3%; in assay [12], 56%. In addition, the growth is 69.2% in assay [13]; 93.9% in assay [14]; 94.8% in assay [15]; 74% in assay [16]; 105% in [17]; 106% in [18]. For the same molecule, the growth in [19] is 106%.
For `C=C1c2c(C)nn(-c3ccc(N)cc3)c2N(C)C23CC1C1(C)c4c(C)nn(-c5ccc(N)cc5)c4N(C)C(C)(CC12)C3` (stereo not drawn), the growth in assay [1] is 81.4%; in [2] it was 42.9%; in assay [3] it was 102%; in assay [4], 89.2%; in [5], 71.7%; in assay [6] it was 76.5%. For the same molecule, the growth in assay [7] was 52.5%; in assay [8], 100%; in assay [9], 72.5%; in assay [10], 61.6%; in assay [11] it was 38.5%; in [12], 61.7%. Moreover, the growth in [13] is 109%; in [14], 80.7%; in assay [15], 79.1%; in assay [16], 53.1%; in assay [17], 52.9%; in assay [18] it was 77.1%. Besides, the growth in [19] was 85.1%.
Regarding `C=C(C)[C@@H]1CC[C@]2(CNCCO)CC[C@]3(C)[C@H](CC[C@@H]4[C@@]5(C)CCC(N)[C@@](C)(CO)[C@@H]5CC[C@]43C)[C@@H]12` (stereo partly drawn), the growth in assay [1] was 10.3%; in [2], -63.2% (active); in assay [3] it was -84.2% (active); in assay [4], -68.4% (active); in [5], 30.2%; in [6], 10.1%. For the same molecule, the growth in assay [7] was -19.6% (active); in assay [8], -80.5% (active); in assay [9], -87.1% (active); in [10], -77% (active); in [11], 32.4%; in assay [12], -56.8% (active). For the same molecule, the growth in [13] was 73.5%; in [14], 29.8%; in [15] it was -86.1% (active); in [16], 20.1%; in [17] it was -96.1% (active); in assay [18], -75.7% (active). In addition, the growth in [19] was -85.7% (active).
Take `C=C(C)[C@@H]1CC[C@]2(CN)CC[C@]3(C)[C@H](CC[C@@H]4[C@@]5(C)CCC(N)[C@@](C)(CO)[C@@H]5CC[C@]43C)[C@@H]12` (stereo partly drawn): the growth was -38.1% (active) in assay [1]; -69.8% (active) in assay [2]; -85.9% (active) in assay [3]; -80.9% (active) in assay [4]; 58.4% in assay [5]; -79.5% (active) in assay [6]. The growth in assay [7] is 87.8%; in assay [8], -72.6% (active); in assay [9] it was -88.7% (active); in assay [10], -81.8% (active); in assay [11] it was -47.6% (active); in assay [12] it was -60.6% (active). Besides, the growth in assay [13] was 75.6%; in assay [14] it was -10.5% (active); in [15] it was -93.8% (active); in [16], 6.4% (active); in [17] it was -97.2% (active); in assay [18], -79.6% (active). Moreover, the growth in [19] was -94.2% (active).
Regarding `COc1ccc(Oc2nc(Nc3ccc(N4CCCCC4)nc3)ncc2NC(=O)c2cc(OC)cc(OC)c2)cc1`, the growth in assay [1] is 40.7%; in [2] it was 18.6%; in [3], 64.4%; in [4] it was 61.5%; in [5], 41%; in assay [6], 46.3%. The growth in [7] is 23.7%; in assay [8], 21.3%; in assay [9], 59.4%; in assay [10], 32.3%; in [11] it was 17.8%; in assay [12], 13.8%. The growth in [13] was 34.1%; in [14], 41.5%; in [15], 35.1%; in assay [16] it was 35.6%; in [17], 28.7%; in assay [18], 18.8%. Further, the growth in assay [19] was 53.9%.
